According to PubChem BioAssay AID1159580 (chemical genetic matrix, 2015):
“And” between values parts separate entries of the source, which are not always exact repeats. Identical values can stand only once. Out of some 5,500 compounds screened, about 2,000 (36%) were called active. About 18% were inconclusive and are not listed. Rule as the data show it: active = normalized growth mostly below about 0.91 (no sharp cut-off); inconclusive = no clear call, values can overlap the other calls; inactive = mostly above about 0.92. Some of the results follow.

Test: chemical genetic growth profiling, strain panel (AID 1159580);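 also: tested at 20 µM; growth read once vehicle control cultures reached saturation at 30 °C; 1 = growth at the plate median or of vehicle wells; lower values mean less growth of the strain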
Settings: S. cerevisiae deletion strains, growth OD

Measured: normalized growth

CC(=O)N(O)CCCCCNC(=O)CCC(=O)N(O)CCCCCNC(=O)CCC(=O)N(O)CCCCCN
active: locus YBR021W, strain FUR4, hits give low values 0.845
inactive: locus YAL013W, strain DEP1, hits give low values 0.997 | locus YAL021C, strain ccr4, hits give low values 0.959 | locus YAL026C, strain drs2, hits give low values 1 | locus YAL030W, strain snc1, hits give low values 1 | locus YBL061C, strain skt5, hits give low values 1 | locus YBR009C, strain hhf1, hits give low values 1 | locus YBR023C, strain chs3, hits give low values 1.02 | locus YBR171W, strain sec66, hits give low values 1.01 | locus YBR229C, strain ROT2, hits give low values 1.01 | locus YBR231C, strain swc5, hits give low values 0.967 | locus YBR279W, strain paf1, hits give low values 0.99 | locus YCL011C, strain gbp2, hits give low values 1.04 | locus YCL016C, strain dcc1, hits give low values 1.03 | locus YCL029C, strain bik1, hits give low values 1.04 | locus YCL069W, strain vba3, hits give low values 0.994 | locus YCR088W, strain abp1, hits give low values 1.02 | locus YDL005C, strain med2, hits give low values 1.01 | locus YDL035C, strain GPR1, hits give low values 0.987 | locus YDL040C, strain nat1, hits give low values 1 | locus YDL074C, strain BRE1, hits give low values 0.907 | locus YDL101C, strain DUN1, hits give low values 1.01 | locus YDL185W, strain tfp1, hits give low values 0.967 | locus YDL192W, strain arf1, hits give low values 1.01 | locus YDR001C, strain nth1, hits give low values 1.03 | locus YDR069C, strain doa4, hits give low values 0.978 | locus YDR101C, strain arx1, hits give low values 1.04 | locus YDR137W, strain rgp1, hits give low values 1.12 | locus YDR150W, strain NUM1, hits give low values 1.01 | locus YDR159W, strain sac3, hits give low values 1.05 | locus YDR162C, strain NBP2, hits give low values 0.997 | locus YDR195W, strain ref2 1.03 | locus YDR297W, strain sur2, hits give low values 0.997 | locus YDR318W, strain mcm21, hits give low values 1.02 | locus YDR334W, strain swr1, hits give low values 0.998 | locus YDR335W, strain msn5, hits give low values 0.987 | locus YDR388W, hits give low values 1.02 | locus YDR392W, strain spt3, hits give low values 1.2 | locus YDR502C, strain sam2, hits give low values 1.04 | locus YEL003W, strain gim4, hits give low values 0.961 | locus YEL037C, strain rad23, hits give low values 0.997 | locus YEL061C, strain CIN8 (second series), hits give low values 1.01 | locus YEL061C, strain CIN8, hits give low values 1.01 | locus YER015W, strain faa2, hits give low values 0.944 | locus YER016W, strain bim1, hits give low values 1.01 | locus YER110C, hits give low values 1.01 | locus YER111C, strain swi4, hits give low values 0.973 | locus YER155C, strain BEM2 (second series), hits give low values 1.06 | locus YER155C, strain BEM2, hits give low values 1.04 | locus YER167W, strain BCK2, hits give low values 1.05 | locus YFR010W, strain ubp6, hits give low values 0.986 | locus YGL078C, strain dbp3, hits give low values 1.07 | locus YGL086W, strain mad1, hits give low values 1.01 | locus YGL167C, strain pmr1, hits give low values 0.978 | locus YGL173C, strain kem1, hits give low values 0.99 | locus YGL227W, strain vid30, hits give low values 1.02 | locus YGL240W, strain doc1, hits give low values 1.01 | locus YGL248W, strain PDE1, hits give low values 0.987 | locus YGL253W, strain hxk2, hits give low values 0.989 | locus YGR078C, strain PAC10, hits give low values 0.983 | locus YGR135W, strain pre9, hits give low values 0.994 | locus YGR252W, strain gcn5, hits give low values 0.771 | locus YHR013C, strain ard1, hits give low values 0.984 | locus YHR027C, strain rpn1, hits give low values 0.94 | locus YHR030C, strain SLT2, hits give low values 1.02 and 1.05 | locus YHR079C, strain IRE1 (second series), hits give low values 1.02 | locus YHR079C, strain IRE1, hits give low values 1.05 | locus YHR094C, strain hxt1, hits give low values 1.02 | locus YHR129C, strain ARP1, hits give low values 1.01 | locus YHR142W, strain chs7, hits give low values 0.981 | locus YHR200W, strain rpn10, hits give low values 1.03 | locus YIL066C, strain RNR3, hits give low values 1.01 | locus YIL073C, strain SPO22, hits give low values 0.95 | locus YIL125W, strain kgd1, hits give low values 1.04 | locus YIR030C, strain dcg1, hits give low values 1.03 | locus YJL092W, strain hpr5, hits give low values 1.03 | locus YJL095W, strain BCK1 (second series), hits give low values 1.01 | locus YJL095W, strain BCK1, hits give low values 0.959 and 1.05 | locus YJL115W, strain asf1, hits give low values 1.01 | locus YJL129C, strain trk1, hits give low values 1.01 | locus YJL134W, strain LCB3, hits give low values 1.01 | locus YJL154C, strain vps35, hits give low values 1.01 | locus YJL164C, strain tpk1, hits give low values 1.03 | locus YJL166W, strain qcr8, hits give low values 1.02 | locus YJL168C, strain set2, hits give low values 1.01 | locus YJL187C, strain SWE1 (second series), hits give low values 0.975 | locus YJL187C, strain SWE1, hits give low values 0.987 | locus YJR043C, strain POL32, hits give low values 1.02
